Results as given in PubChem BioAssay (EPA / NIEHS).
Some structures have more than one record in an assay (separate samples or runs), and their calls can disagree. Activity calls are given as the source filed them. The calls were made as follows: active = hit-call score of the fitted dose curve at least 0.9, where 1 is the maximum; inactive = score below 0.9.

Key:
[1] = ATG_CRE_CIS: Attagene CIS-FACTORIAL HepG2 Assay for human cAMP Responsive Element (CRE) binding protein 3 (AID 2282926); conditions: HepG2 CRE cis-reporter, Attagene multiplexed mRNA; actives raise or lower the signal
Method in brief: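 We dosed HepG2 cells bearing multiple cis-promoter reporter units for 24 h and measured reporter mRNA by RT-PCR with capillary electrophoresis detection. Bidirectional concentration-response fitting used DMSO as negative control.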

[2] = ATG_CMV_CIS: Attagene CIS-FACTORIAL HepG2 Assay for human CMV (Internal Marker) (AID 2282928); conditions: HepG2 CMV promoter reporter, transcription factor profiling; actives raise or lower the signal;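 also: endpoint acts as a background internal control marker rather than a target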
Method in brief: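 CMV internal-marker background readout in transiently transfected HepG2 cells bearing cis-regulated reporter units. Reporter mRNA is measured 24 h after dosing by RT-PCR and capillary electrophoresis, with bidirectional fitting against DMSO.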

[3] = ATG_DR4_LXR_CIS: Attagene CIS-FACTORIAL HepG2 Assay for human Liver X Receptor (LXR), DR4 submotif (AID 2282929); conditions: HepG2 Attagene DR4 cis-reporter, mRNA transcription; actives raise or lower the signal
Method in brief: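 Transiently transfected HepG2 liver cells; cis-regulated reporters; 24 h dosing. RT-PCR plus CE read-out of reporter mRNA. DMSO baseline, bidirectional curve fitting.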

[4] = target: Aryl hydrocarbon receptor (Homo sapiens) (UniProt P35869); experiment: ATG_Ahr_CIS: Attagene CIS-FACTORIAL HepG2 Assay for human Aryl Hydrocarbon Receptor (Ahr) (AID 2282930); conditions: HepG2 AhR cis-factorial reporter transcription; actives raise or lower the signal
Chain of Aryl hydrocarbon receptor (Homo sapiens) (P35869 whole entry, looked up): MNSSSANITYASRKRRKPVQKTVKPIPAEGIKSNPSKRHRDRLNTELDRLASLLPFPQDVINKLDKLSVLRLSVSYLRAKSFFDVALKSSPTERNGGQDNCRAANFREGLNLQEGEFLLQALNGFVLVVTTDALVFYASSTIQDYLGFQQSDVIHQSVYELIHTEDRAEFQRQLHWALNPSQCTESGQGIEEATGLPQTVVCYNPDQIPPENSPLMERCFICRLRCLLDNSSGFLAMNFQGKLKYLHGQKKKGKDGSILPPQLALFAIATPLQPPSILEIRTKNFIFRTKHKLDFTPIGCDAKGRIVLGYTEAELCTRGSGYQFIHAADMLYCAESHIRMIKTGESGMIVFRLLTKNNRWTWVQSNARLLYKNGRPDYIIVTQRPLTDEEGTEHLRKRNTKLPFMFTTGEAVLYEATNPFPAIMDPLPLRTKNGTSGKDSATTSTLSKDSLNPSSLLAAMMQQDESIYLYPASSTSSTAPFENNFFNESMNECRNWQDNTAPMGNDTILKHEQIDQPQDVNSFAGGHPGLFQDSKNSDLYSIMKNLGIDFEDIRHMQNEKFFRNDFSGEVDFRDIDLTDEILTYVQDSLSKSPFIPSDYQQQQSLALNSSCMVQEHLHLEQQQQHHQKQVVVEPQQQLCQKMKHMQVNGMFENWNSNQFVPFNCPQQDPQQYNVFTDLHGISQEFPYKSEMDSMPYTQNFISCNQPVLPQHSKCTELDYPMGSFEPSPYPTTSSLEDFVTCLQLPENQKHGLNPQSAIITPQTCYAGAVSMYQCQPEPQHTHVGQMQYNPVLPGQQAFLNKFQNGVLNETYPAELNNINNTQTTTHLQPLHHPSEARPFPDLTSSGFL
Method in brief: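 Reporter mRNA levels, quantified by RT-PCR and fluorescent capillary electrophoresis, reflect endogenous AhR transcriptional activity in HepG2 cells carrying transfected cis-promoter reporter constructs. Readout at 24 h post-dose; gain or loss fitted against DMSO baseline.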

[5] = ATG_AP_1_CIS: Attagene CIS-FACTORIAL HepG2 Assay for human Activator Protein 1 (AP-1) (AID 2282931); conditions: HepG2 Attagene cis-factorial AP-1 reporter mRNA; actives raise or lower the signal
Method in brief: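 We transfected HepG2 cells transiently with a set of cis-regulated reporter transcription units, dosed them for 24 h, and quantified reporter mRNA via RT-PCR and capillary electrophoresis, scoring gain or loss of signal relative to DMSO.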

[6] = ATG_AP_2_CIS: Attagene CIS-FACTORIAL HepG2 Assay for human Activator Protein 2 (AP-2) (AID 2282932); conditions: HepG2 AP-2 cis-reporter, Attagene transcription factor profiling; actives raise or lower the signal
Method in brief: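 HepG2, transient MRTU transfection, cis-regulated reporters; 24 h compound exposure; RNA isolated, RT-PCR, 6-FAM labelling, HpaI digest, CE fluorescence. DMSO = negative control/baseline, bidirectional fit.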

[7] = ATG_BRE_CIS: Attagene CIS-FACTORIAL HepG2 Assay for human Bone Morphogenetic Protein (BMP) Response Element (BRE) (AID 2282933); conditions: HepG2 BMP response element reporter, Attagene transcription factor profiling; actives raise or lower the signal
Method in brief: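 Read-out: reporter mRNA induction quantified by RT-PCR and capillary electrophoresis after 24 h chemical exposure of transfected HepG2 cells. Endogenous factor activity on the BMP response element; gain or loss fitted against DMSO baseline.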

[8] = target: Transcription factor E2F1 (Homo sapiens) (UniProt Q01094); experiment: ATG_E2F_CIS: Attagene CIS-FACTORIAL HepG2 Assay for human E2F Transcription Factor 1 (AID 2282935); conditions: HepG2 Attagene cis-reporter, E2F reporter RNA transcripts; actives raise or lower the signal
Chain of Transcription factor E2F1 (Homo sapiens) (Q01094 whole entry, looked up): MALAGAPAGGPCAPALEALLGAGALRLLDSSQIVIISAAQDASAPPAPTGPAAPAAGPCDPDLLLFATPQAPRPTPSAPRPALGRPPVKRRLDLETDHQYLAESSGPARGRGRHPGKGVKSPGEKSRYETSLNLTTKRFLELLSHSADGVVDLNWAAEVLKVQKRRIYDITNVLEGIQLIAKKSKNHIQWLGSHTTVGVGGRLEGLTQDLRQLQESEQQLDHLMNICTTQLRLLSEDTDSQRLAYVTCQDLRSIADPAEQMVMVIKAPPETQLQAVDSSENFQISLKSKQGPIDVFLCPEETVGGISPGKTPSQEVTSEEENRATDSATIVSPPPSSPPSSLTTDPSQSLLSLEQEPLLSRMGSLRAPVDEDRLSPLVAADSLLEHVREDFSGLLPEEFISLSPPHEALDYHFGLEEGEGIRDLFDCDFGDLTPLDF
Method in brief: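 Cis-element reporter mRNA induction in transiently transfected HepG2, 24 h exposure. Activity fitted in both directions relative to DMSO negative control.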

[9] = ATG_E_Box_CIS: Attagene CIS-FACTORIAL HepG2 Assay for human Enhancer Box (E-box) (AID 2282936); conditions: HepG2 E-box cis-reporter transcription, actives raise or lower the signal
Method in brief: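 Cells: HepG2 (human liver), transient MRTU transfection. Exposure 24 h. RNA → oligo(dT) RT → PCR → 6-FAM label → HpaI → CE. Activity fitted both directions relative to DMSO.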

[10] = ATG_M_61_CIS: Attagene CIS-FACTORIAL HepG2 Assay for M61 Transcription Factor (Internal Marker) (AID 2282937); conditions: HepG2 Attagene CIS-FACTORIAL M61 internal marker reporter; actives raise or lower the signal
Method in brief: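 Multiplexed reporter mRNA assay, HepG2 human hepatoma cells, 24 h treatment. Signal: FAM-labelled, HpaI-digested RT-PCR fragments by CE. Fit: bidirectional, baseline DMSO.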

[11] = ATG_EGR_CIS: Attagene CIS-FACTORIAL HepG2 Assay for human Early Growth Response 1 (EGR1) (AID 2282938); conditions: HepG2 Attagene CIS-FACTORIAL EGR reporter mRNA; actives raise or lower the signal
Method in brief: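 Multiplexed cis-reporter system in human hepatoma HepG2 cells, transiently transfected. Cells are dosed for 24 h; reporter transcripts are amplified, fluorescently tagged and sized by capillary electrophoresis, with DMSO as negative control.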

[12] = ATG_M_19_CIS: Attagene CIS-FACTORIAL HepG2 Assay for M19 Transcription Factor (Internal Marker) (AID 2282939); conditions: HepG2 Attagene CIS-FACTORIAL M19 internal marker reporter; actives raise or lower the signal
Method in brief: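 Readout: fluorescent reporter-transcript fragments by capillary electrophoresis after RT-PCR. Human HepG2 liver cells carried transfected MRTU constructs reporting endogenous transcription-factor activity; exposure 24 h. Gain or loss of signal fitted relative to DMSO.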

[13] = ATG_ERE_CIS: Attagene CIS-FACTORIAL HepG2 Assay for Estrogen Response Element (ERE) (AID 2282940); conditions: HepG2 ERE cis-reporter, Attagene RNA transcript; actives raise or lower the signal
Method in brief: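 Readout: reporter mRNA induction by RT-PCR, FAM-labelled primer extension, HpaI digestion and capillary electrophoresis, 24 h after dosing transfected HepG2 cells. Endogenous transcription factors act on cis-element-regulated reporters. Gain or loss fitted against DMSO.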

[14] = ATG_Ets_CIS: Attagene CIS-FACTORIAL HepG2 Assay for human Erythroblast Transformation Specific (ETS) (AID 2282941); conditions: HepG2 ETS cis-reporter transcription, actives raise or lower the signal
Method in brief: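 HepG2 cells transfected with multiple cis-regulated reporter units measuring endogenous ETS-driven transcription, 24 h after dosing. Reporter mRNA quantified by RT-PCR with capillary electrophoresis; bidirectional fit relative to DMSO.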

[15] = target: Hepatocyte nuclear factor 3-beta (Homo sapiens) (UniProt Q9Y261); experiment: ATG_FoxA2_CIS: Attagene CIS-FACTORIAL HepG2 Assay for human Forkhead box A2 (FOXA2) (AID 2282942); conditions: HepG2 cis-reporter transcription factor activity, 24 h; actives raise or lower the signal
Chain of Hepatocyte nuclear factor 3-beta (Homo sapiens) (Q9Y261 whole entry, looked up): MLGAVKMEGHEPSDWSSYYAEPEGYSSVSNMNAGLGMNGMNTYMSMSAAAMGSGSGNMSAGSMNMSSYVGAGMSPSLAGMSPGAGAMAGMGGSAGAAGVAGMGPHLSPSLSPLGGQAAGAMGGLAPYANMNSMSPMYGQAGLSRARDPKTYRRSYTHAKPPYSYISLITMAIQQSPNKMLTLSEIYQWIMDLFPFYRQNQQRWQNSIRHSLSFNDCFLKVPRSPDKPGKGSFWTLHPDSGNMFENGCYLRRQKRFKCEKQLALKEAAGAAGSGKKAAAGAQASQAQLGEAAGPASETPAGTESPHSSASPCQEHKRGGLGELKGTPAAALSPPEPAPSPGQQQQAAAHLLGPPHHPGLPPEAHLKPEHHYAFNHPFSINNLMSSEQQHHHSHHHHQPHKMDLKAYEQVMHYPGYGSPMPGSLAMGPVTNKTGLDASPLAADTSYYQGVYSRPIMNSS
Method in brief: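 Multiplexed cis-element reporter assay in transiently transfected HepG2. Twenty-four hours post-dosing, RNA was reverse-transcribed, amplified, FAM-labelled, HpaI-digested and separated by CE. Activity gain or loss relative to DMSO.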

[16] = ATG_FoxO_CIS: Attagene CIS-FACTORIAL HepG2 Assay for human Forkhead box O (FoxO) (AID 2282943); conditions: HepG2 Attagene cis-reporter, FoxO element, mRNA; actives raise or lower the signal
Method in brief: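 Endogenous transcription factor activity read from multiplexed cis-promoter reporter transcripts in transiently transfected HepG2, 24 h after dosing. Reporter RNA measured via RT-PCR plus capillary electrophoresis of FAM-labeled products; gain or loss relative to DMSO.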

[17] = ATG_GATA_CIS: Attagene CIS-FACTORIAL HepG2 Assay for human GATA Binding Protein (AID 2282944); conditions: HepG2 GATA cis-element reporter, Attagene multiplex mRNA; actives raise or lower the signal
Method in brief: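 Read-out: fluorescent reporter mRNA fragments resolved by capillary electrophoresis after RT-PCR. Human liver HepG2 cells carried transiently transfected cis-regulated reporter constructs; chemicals incubated 24 h; gain or loss of signal fitted relative to DMSO.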

[18] = target: Retinoic acid receptor alpha (Homo sapiens) (UniProt P10276); experiment: ATG_DR5_RAR_CIS: Attagene CIS-FACTORIAL HepG2 Assay for human Retinoic Acid Receptor Alpha (RARE), DR5 submotif (AID 2282934); conditions: HepG2 Attagene cis-factorial RARE DR5 reporter, mRNA; actives raise or lower the signal;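 as to AC50: reporter responds to endogenous RAR alpha beta and gamma in HepG2 not RARA alone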
Chain of Retinoic acid receptor alpha (Homo sapiens) (P10276 whole entry, looked up): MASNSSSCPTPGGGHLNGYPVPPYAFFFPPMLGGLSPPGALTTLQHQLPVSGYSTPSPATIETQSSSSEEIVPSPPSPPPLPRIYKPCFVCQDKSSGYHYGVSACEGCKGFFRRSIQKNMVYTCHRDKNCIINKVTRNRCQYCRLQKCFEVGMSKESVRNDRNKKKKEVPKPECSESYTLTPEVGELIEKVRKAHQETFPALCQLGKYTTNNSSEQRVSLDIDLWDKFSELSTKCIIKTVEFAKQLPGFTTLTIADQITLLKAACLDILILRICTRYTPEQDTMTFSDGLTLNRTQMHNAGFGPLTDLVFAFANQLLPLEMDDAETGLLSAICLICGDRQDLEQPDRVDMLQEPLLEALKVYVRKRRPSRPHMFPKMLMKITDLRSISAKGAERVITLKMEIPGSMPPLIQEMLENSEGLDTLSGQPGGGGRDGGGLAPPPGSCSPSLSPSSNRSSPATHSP
Method in brief: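 Reporter transcripts from a DR5-regulated unit, measured via RT-PCR plus capillary electrophoresis, reflect endogenous RAR activity in transiently transfected human HepG2 liver cells. Exposure lasted 24 h; gain or loss of signal scored against DMSO.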

Measured: AC50

O=C(O)c1nc(Cl)ccc1Cl
active: [4] 50 µM
inactive: [1] | [2] | [3] | [4] | [5] | [6] | [7] | [8] | [9] | [10] | [11] | [12] | [13] | [14] | [15] | [16] | [17]

O=C(O)COc1nc(Cl)c(Cl)cc1Cl
inactive: all assays above

O=C(Nc1ccccc1)Nc1ccnc(Cl)c1
active: [1] 22.5 µM | [2] 26.5 µM | [5] 16.3 µM | [7] 27.8 µM | [18] 88.1 µM | [11] 50 µM | [16] 13 µM
inactive: all other assays above

CS/C(C)=N/OC(=O)N(C)SN(C)C(=O)O/N=C(\C)SC
inactive: all assays above
